Assay results reported in PubChem BioAssay (EPA / NIEHS).
Inconclusive results are not listed. Calls of active or inactive are those of the source. The calls were made as follows, unless noted: active = hit-call score of the fitted dose curve at least 0.9, where 1 is the maximum; inactive = score below 0.9.

Tests used:
[1] = target: Oxysterols receptor LXR-alpha (Homo sapiens) (UniProt Q13133); test: ATG_LXRa_TRANS: Attagene TRANS-FACTORIAL HepG2 Assay for human Liver X Receptor alpha (LXRa) (AID 2282980; active = hit-call score of the fitted dose curve at least 0.9, where 1 is the maximum); settings: HepG2 Attagene TRANS reporter, LXRa transactivation
In short: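 Transient HepG2 transfectants, 24 h dosing, RT-PCR/CE mRNA reporter quantitation; gain-of-signal vs DMSO.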

[2] = target: Oxysterols receptor LXR-beta (Homo sapiens) (UniProt P55055); test: ATG_LXRb_TRANS: Attagene TRANS-FACTORIAL HepG2 Assay for human Liver X Receptor beta (LXRb) (AID 2282981; active = hit-call score of the fitted dose curve at least 0.9, where 1 is the maximum); settings: HepG2 Attagene TRANS GAL4-LXRb reporter, mRNA
In short: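 Readout: fluorescent reporter mRNA fragments resolved by capillary electrophoresis after RT-PCR. System: transiently transfected human HepG2, exogenous LXRb-Gal4 chimera driving GAL4-UAS reporter, 24 h dosing. Activity fitted upward against DMSO baseline.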

[3] = target: Nuclear receptor subfamily 4 group A member 2 (Homo sapiens) (UniProt P43354); test: ATG_NURR1_TRANS: Attagene TRANS-FACTORIAL HepG2 Assay for human Nuclear Receptor Related Protein 1 (NURR1) (AID 2282985; active = hit-call score of the fitted dose curve at least 0.9, where 1 is the maximum); settings: HepG2 Attagene TRANS reporter, mRNA readout
In short: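 Read-out: reporter mRNA induction by RT-PCR plus capillary electrophoresis with fluorescence detection, after 24 h dosing of transfected HepG2 cells. Exogenous NR-Gal4 chimera activity drives GAL4-UAS reporter; activity fitted upward versus DMSO.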

[4] = target: Transcriptional activator Myb (Homo sapiens) (UniProt P10242); test: ATG_Myb_CIS: Attagene CIS-FACTORIAL HepG2 Assay for human Myeloblastosis (Myb) Proto-Oncogene Transcription Factor (AID 2282986); settings: HepG2 Attagene CIS-FACTORIAL Myb reporter transcription; actives raise or lower the signal
In short: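 Fluorescence signals from capillary electrophoresis of RT-PCR-amplified reporter cDNA give the read-out. Cells: HepG2 transfected with multiple cis-regulated reporter units. Exposure lasts 24 hours; DMSO defines baseline for gain or loss of signal.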

[5] = target: Nuclear respiratory factor 1 (Homo sapiens) (UniProt Q16656); test: ATG_NRF1_CIS: Attagene CIS-FACTORIAL HepG2 Assay for human Nuclear Respiratory Factor 1 (NRF1) Orphan Gene (AID 2282987); settings: HepG2 NRF1 cis-element reporter, Attagene multiplex; actives raise or lower the signal
In short: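 Transcriptional reporter readout, one component of a 52-endpoint multiplexed HepG2 panel. Exposure 24 h; mRNA detected via RT-PCR and fluorescent capillary electrophoresis; fitting in both directions against DMSO.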

[6] = ATG_NFI_CIS: Attagene CIS-FACTORIAL HepG2 Assay for human Nuclear Factor I (NFI) (AID 2282989); settings: HepG2 cis-regulatory reporter, NFI response element transcription; actives raise or lower the signal
In short: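 Transfected HepG2 liver cells, exposed 24 h, supplied total RNA for oligo(dT) reverse transcription and reporter-specific PCR. Labelled, HpaI-cut fragments were sized by capillary electrophoresis; DMSO set the baseline for bidirectional fitting.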

[7] = target: Myc proto-oncogene protein (Homo sapiens) (UniProt P01106); test: ATG_Myc_CIS: Attagene CIS-FACTORIAL HepG2 Assay for human Myelocytomatosis (Myc) Proto-Oncogene Transcription Factor (AID 2282990); settings: HepG2, Attagene cis-reporter transcription factor activity; actives raise or lower the signal
In short: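 Transiently transfected HepG2 cells bearing cis-promoter reporter units for endogenous transcription factors; 24 h exposure. Reporter mRNA measured by RT-PCR, 6-FAM primer extension, HpaI cut and capillary electrophoresis; bidirectional fit relative to DMSO.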

[8] = ATG_NF_kB_CIS: Attagene CIS-FACTORIAL HepG2 Assay for human Nuclear Factor Kappa B (NF-kB) (AID 2282991); settings: HepG2 Attagene cis-factorial NF-kB reporter mRNA; actives raise or lower the signal
In short: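 HepG2, transient multi-reporter transfection, cis promoter elements (endogenous TFs). 24 h exposure. Total RNA → RT → PCR → 6-FAM label → HpaI → CE. Gain/loss vs DMSO.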

[9] = ATG_NRF2_ARE_CIS: Attagene CIS-FACTORIAL HepG2 Assay for human Nuclear Factor Erythroid 2 Related Factor 2 (NFR2) response to Antioxidant Response Elements (ARE) (AID 2282992); settings: HepG2 Attagene ARE/NRF2 reporter, transcription factor activity; actives raise or lower the signal;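 as to AC50: reporter mRNA level measured by RT-PCR and capillary electrophoresis fluorescence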
In short: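 Using transiently transfected HepG2 cells exposed for 24 h, reporter mRNA levels were determined by RT-PCR with fluorescent primer extension and capillary electrophoresis, analysed for gain or loss of signal against DMSO.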

[10] = ATG_Oct_MLP_CIS: Attagene CIS-FACTORIAL HepG2 Assay for human Octamer-Binding Transcription Factor (Oct) (AID 2282993); settings: HepG2 Attagene cis-factorial Oct reporter, mRNA; actives raise or lower the signal
In short: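 Using HepG2 cells bearing transfected cis-reporter constructs, mRNA induction was read after 24 h by fluorescent RT-PCR and capillary electrophoresis, with DMSO defining baseline for gain- or loss-of-signal fits.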

[11] = target: Cellular tumor antigen p53 (Homo sapiens) (UniProt P04637); test: ATG_p53_CIS: Attagene CIS-FACTORIAL HepG2 Assay for human p53 Transcription Factor (AID 2282994); settings: HepG2 p53 cis-element reporter, Attagene mRNA; actives raise or lower the signal
In short: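 In HepG2 cells, reporter transcription units under cis-regulatory promoters were transiently introduced. Following 24 h treatment, RNA was processed to labelled, digested cDNA fragments read by capillary electrophoresis; fitting was bidirectional versus DMSO.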

[12] = target: Hepatocyte nuclear factor 4-alpha (Homo sapiens) (UniProt P41235); test: ATG_HNF4a_TRANS: Attagene TRANS-FACTORIAL HepG2 Assay for human Hepatocyte Nuclear Factor 4 alpha (HNF4a) (AID 2282982; active = hit-call score of the fitted dose curve at least 0.9, where 1 is the maximum); settings: HepG2 HNF4a transactivation reporter, mRNA readout
In short: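 Transient MRTU transfection of HepG2, 24 h dosing. Readout: reporter mRNA via RT-PCR + capillary electrophoresis, fluorescence; activity fit upward relative to DMSO control.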

[13] = ATG_M_32_TRANS: Attagene TRANS-FACTORIAL HepG2 Assay for M32 Transcription Factor (Internal Marker) (AID 2282984; active = hit-call score of the fitted dose curve at least 0.9, where 1 is the maximum;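 also: transcript level of a background control reporter unit measured by RT-PCR and capillary electrophoresis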); settings: HepG2 Attagene TRANS M32 internal marker reporter
In short: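 Read-out: fluorescent reporter cDNA fragments resolved by capillary electrophoresis after RT-PCR of total RNA. Transfected HepG2 cells were exposed to chemical for 24 h. Activity scored in the positive direction relative to DMSO.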

[14] = ATG_M_06_TRANS: Attagene TRANS-FACTORIAL HepG2 Assay for M06 Transcription Factor (Internal Marker) (AID 2282983; active = hit-call score of the fitted dose curve at least 0.9, where 1 is the maximum;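 also: reporter transcript level by RT-PCR then capillary electrophoresis fluorescence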); settings: HepG2 Attagene TRANS M06 internal marker reporter
In short: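 Human liver HepG2 cells bearing transiently transfected chimeric NR-GAL4 reporter units were treated with chemicals for 24 h. Total RNA was reverse-transcribed, reporter sequences amplified and labelled, then quantified by capillary electrophoresis. Activity was fitted upward relative to DMSO.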

[15] = BSK_3C_TissueFactor: BioMAP Diversity Plus: 3C Assay for Tissue Factor Biomarker Activity (AID 2282997); settings: BioMAP 3C HUVEC, tissue factor biomarker readout; actives raise or lower the signal
In short: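 Cells used were primary human umbilical vein endothelial cells. They were dosed with chemical, and after 24 h Tissue Factor was quantified by ELISA. Curves were fitted bidirectionally with DMSO as baseline.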

[16] = BSK_3C_VCAM1: BioMAP Diversity Plus: 3C Assay for Vascular cell adhesion molecule 1 (VCAM1) Biomarker Activity (AID 2282999); settings: BioMAP 3C HUVEC, VCAM1 ELISA, cytokine-stimulated; actives raise or lower the signal
In short: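 HUVEC primary cells, 24 h compound exposure; VCAM-1 by ELISA; gain/loss of signal fitted bidirectionally vs DMSO baseline.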

Sequence of Oxysterols receptor LXR-beta (Homo sapiens) (P55055 whole entry, looked up, the tested form may be a part): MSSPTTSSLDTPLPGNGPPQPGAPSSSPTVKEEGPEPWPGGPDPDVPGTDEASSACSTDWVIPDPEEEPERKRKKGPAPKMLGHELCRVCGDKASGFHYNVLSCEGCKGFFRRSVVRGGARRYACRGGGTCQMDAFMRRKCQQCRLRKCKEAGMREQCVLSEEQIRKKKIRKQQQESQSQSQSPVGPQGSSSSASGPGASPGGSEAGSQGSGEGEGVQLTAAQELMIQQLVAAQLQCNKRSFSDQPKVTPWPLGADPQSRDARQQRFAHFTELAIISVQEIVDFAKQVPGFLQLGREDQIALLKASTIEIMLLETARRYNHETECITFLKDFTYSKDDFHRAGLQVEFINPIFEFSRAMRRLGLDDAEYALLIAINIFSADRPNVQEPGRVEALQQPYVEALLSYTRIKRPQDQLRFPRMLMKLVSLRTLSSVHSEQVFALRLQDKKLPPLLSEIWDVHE
Sequence of Myc proto-oncogene protein (Homo sapiens) (P01106 whole entry, looked up): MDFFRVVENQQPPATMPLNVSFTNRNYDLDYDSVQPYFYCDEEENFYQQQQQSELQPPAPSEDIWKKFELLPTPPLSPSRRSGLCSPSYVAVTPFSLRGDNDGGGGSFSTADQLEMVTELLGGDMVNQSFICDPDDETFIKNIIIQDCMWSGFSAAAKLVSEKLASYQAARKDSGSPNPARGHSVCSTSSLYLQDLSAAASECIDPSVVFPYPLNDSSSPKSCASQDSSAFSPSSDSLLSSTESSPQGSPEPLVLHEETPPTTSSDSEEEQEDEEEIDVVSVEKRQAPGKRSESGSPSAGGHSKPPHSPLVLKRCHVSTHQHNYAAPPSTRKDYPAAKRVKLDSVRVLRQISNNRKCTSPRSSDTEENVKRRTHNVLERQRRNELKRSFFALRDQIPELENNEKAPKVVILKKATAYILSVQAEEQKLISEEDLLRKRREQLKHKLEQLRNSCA
Sequence of Transcriptional activator Myb (Homo sapiens) (P10242 whole entry, looked up): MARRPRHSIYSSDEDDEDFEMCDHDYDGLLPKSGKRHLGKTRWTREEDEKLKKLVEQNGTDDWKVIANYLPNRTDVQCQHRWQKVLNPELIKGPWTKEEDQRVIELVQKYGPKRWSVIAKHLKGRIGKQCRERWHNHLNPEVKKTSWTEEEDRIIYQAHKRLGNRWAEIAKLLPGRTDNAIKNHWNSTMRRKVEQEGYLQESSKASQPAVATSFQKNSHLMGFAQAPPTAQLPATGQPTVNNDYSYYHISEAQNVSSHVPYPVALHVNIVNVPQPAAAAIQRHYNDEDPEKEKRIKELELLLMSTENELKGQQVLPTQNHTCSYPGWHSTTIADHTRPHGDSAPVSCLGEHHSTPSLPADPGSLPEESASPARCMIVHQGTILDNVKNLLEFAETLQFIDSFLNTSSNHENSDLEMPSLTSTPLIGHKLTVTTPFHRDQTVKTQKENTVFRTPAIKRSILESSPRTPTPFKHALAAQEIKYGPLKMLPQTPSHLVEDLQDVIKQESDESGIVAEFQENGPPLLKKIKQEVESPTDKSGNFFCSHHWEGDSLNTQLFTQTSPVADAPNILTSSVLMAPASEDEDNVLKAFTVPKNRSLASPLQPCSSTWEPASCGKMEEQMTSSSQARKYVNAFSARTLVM
Sequence of Hepatocyte nuclear factor 4-alpha (Homo sapiens) (P41235 whole entry, looked up): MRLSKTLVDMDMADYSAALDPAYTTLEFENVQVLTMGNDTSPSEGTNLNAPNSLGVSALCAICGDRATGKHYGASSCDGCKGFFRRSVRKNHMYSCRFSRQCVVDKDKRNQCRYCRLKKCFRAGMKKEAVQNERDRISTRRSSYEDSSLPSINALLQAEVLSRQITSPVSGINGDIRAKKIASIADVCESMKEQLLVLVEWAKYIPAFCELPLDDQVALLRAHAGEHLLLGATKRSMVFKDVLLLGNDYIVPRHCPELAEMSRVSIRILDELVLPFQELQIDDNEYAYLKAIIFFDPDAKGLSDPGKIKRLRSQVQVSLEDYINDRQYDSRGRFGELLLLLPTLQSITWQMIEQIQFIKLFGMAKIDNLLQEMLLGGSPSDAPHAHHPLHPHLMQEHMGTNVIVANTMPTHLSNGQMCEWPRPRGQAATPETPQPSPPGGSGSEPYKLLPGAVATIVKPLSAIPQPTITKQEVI
Sequence of Nuclear respiratory factor 1 (Homo sapiens) (Q16656 whole entry, looked up): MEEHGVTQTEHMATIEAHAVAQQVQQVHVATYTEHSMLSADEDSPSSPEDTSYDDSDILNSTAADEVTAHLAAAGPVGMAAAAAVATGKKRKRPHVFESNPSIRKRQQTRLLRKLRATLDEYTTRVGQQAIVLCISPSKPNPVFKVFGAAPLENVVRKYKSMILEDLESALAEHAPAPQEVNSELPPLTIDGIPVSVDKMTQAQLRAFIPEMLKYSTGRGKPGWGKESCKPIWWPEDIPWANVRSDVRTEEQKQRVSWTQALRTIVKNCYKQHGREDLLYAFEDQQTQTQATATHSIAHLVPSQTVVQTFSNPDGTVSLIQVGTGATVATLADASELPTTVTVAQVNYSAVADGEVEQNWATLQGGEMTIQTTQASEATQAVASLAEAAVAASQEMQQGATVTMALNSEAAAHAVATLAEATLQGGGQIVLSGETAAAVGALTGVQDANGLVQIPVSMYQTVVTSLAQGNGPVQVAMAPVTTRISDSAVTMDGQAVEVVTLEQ
Sequence of Oxysterols receptor LXR-alpha (Homo sapiens) (Q13133 whole entry, looked up): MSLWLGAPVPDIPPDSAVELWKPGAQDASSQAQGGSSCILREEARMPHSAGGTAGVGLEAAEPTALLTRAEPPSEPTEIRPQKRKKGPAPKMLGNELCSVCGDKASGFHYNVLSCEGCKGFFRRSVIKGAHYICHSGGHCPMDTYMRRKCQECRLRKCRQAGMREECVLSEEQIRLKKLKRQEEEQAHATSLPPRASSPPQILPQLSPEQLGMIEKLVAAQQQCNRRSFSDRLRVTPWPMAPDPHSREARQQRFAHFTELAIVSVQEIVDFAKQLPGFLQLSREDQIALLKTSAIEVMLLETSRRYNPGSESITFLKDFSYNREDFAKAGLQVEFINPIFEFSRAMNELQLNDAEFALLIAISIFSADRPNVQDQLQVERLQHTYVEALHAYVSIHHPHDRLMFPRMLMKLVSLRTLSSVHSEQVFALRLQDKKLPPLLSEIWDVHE
Sequence of Cellular tumor antigen p53 (Homo sapiens) (P04637 whole entry, looked up, the tested form may be a part): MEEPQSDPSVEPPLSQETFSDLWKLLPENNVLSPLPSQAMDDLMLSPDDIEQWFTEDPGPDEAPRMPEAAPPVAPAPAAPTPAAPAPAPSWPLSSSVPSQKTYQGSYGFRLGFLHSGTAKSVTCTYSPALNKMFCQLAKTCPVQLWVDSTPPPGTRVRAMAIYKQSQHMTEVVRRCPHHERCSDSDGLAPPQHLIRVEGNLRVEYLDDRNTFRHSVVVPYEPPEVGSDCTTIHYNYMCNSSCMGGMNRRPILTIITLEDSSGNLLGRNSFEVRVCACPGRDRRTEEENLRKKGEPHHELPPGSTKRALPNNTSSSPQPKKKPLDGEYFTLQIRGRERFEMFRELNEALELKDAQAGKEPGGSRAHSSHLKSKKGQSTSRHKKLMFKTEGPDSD
Sequence of Nuclear receptor subfamily 4 group A member 2 (Homo sapiens) (P43354 whole entry, looked up, the tested form may be a part): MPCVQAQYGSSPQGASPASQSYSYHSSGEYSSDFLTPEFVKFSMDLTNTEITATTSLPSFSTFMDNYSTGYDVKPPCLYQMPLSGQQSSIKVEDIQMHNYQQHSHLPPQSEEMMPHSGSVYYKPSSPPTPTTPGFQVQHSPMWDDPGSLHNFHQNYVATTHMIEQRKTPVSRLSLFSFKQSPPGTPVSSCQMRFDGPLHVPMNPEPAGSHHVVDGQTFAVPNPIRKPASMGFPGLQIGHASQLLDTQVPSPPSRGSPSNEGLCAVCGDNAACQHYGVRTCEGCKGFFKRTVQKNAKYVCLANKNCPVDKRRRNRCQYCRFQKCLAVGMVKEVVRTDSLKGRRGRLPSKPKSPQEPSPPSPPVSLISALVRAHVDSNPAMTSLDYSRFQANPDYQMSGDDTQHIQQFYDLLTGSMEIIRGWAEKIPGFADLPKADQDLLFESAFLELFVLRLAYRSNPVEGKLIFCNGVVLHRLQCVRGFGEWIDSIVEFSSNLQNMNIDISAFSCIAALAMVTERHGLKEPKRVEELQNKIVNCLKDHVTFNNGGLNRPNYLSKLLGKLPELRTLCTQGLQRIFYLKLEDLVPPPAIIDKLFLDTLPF

| SMILES | outcome [1] | outcome [2] | outcome [3] | outcome [4] | outcome [5] | outcome [6] | outcome [7] | outcome [8] | outcome [9] | outcome [10] | outcome [11] | outcome [12] | outcome [13] | AC50 [5] | AC50 [8] | AC50 [9] | AC50 [11] | outcome [14] | outcome [15] | outcome [16] |
| --- | --- | --- | --- | --- | --- | --- | --- | --- | --- | --- | --- | --- | --- | --- | --- | --- | --- | --- | --- | --- |
| CCC(C)(C)C1CCC(OC)CC1 (stereo unspecified) | inactive | inactive | inactive | inactive | inactive | inactive | inactive | inactive | inactive | inactive | inactive | – | – | – | – | – | – | – | – | – |
| CC(=O)OC/C=C(C)/C=C/C=C(C)/C=C/C1=C(C)CCCC1(C)C | inactive | – | inactive | inactive | – | inactive | inactive | – | – | inactive | – | inactive | inactive | 167 µM (active) | 39.8 µM (active) | 3.64 µM (active) | 146 µM (active) | – | – | – |
| CCCCCCCCCCCCCC(=O)OCC | inactive | inactive | inactive | inactive | – | inactive | inactive | – | inactive | inactive | inactive | – | inactive | – | – | – | – | inactive | – | – |
| FC(F)(F)c1ccc(Cl)c(Cl)c1 | inactive | – | – | inactive | inactive | inactive | inactive | inactive | inactive | inactive | inactive | inactive | – | – | – | – | – | – | – | – |
| C=CC(=O)OCCCCCC | inactive | inactive | inactive | inactive | inactive | inactive | inactive | – | inactive | inactive | inactive | – | inactive | – | – | – | – | – | – | – |
| COC(=O)c1ccc(C(=O)OC)cc1 | inactive | – | inactive | inactive | – | inactive | inactive | inactive | inactive | inactive | inactive | inactive | inactive | – | – | – | – | inactive | inactive | inactive |
| O=C(O)c1cccc(Cl)n1 | inactive | – | – | inactive | inactive | inactive | inactive | inactive | inactive | inactive | inactive | inactive | inactive | – | – | – | – | – | – | – |
| CCC(C)COC(=O)CC(C)C (stereo unspecified) | inactive | inactive | – | inactive | inactive | inactive | inactive | inactive | inactive | inactive | inactive | – | inactive | – | – | – | – | – | – | – |
| O=S(=O)(O)CCCN1CCOCC1 | inactive | – | inactive | inactive | inactive | inactive | inactive | – | inactive | inactive | inactive | inactive | – | – | – | – | – | inactive | – | – |
| O=S1(=O)CC=CC1 | inactive | – | – | inactive | – | inactive | inactive | inactive | inactive | inactive | inactive | inactive | – | – | – | – | – | – | – | – |
| CCCC(O)C(CC)CO (stereo unspecified) | inactive | – | inactive | inactive | inactive | inactive | inactive | inactive | inactive | inactive | inactive | inactive | inactive | – | – | – | – | inactive | – | – |
| CCNC(=S)NCC | inactive | inactive | inactive | inactive | inactive | inactive | inactive | inactive | inactive | inactive | inactive | – | inactive | – | – | – | – | inactive | – | – |
| COc1cc(OC)c2ccc(=O)oc2c1 | – | – | inactive | inactive | – | inactive | inactive | inactive | inactive | – | – | inactive | inactive | – | – | – | – | inactive | – | – |
| CC(=O)OC(C)(C)C | – | inactive | inactive | inactive | inactive | inactive | inactive | inactive | inactive | inactive | inactive | inactive | inactive | – | – | – | – | – | – | – |
| C1CCCNCC1 | – | inactive | inactive | inactive | inactive | inactive | inactive | – | inactive | – | – | inactive | – | – | – | – | – | inactive | – | – |
| CCCCCC1C(=O)CCC1CC(=O)OC (stereo unspecified) | – | inactive | inactive | inactive | inactive | inactive | inactive | – | inactive | inactive | inactive | – | – | – | – | – | – | – | – | – |
| CCOC(=O)CC1(C)OCC(C)O1 (stereo unspecified) | – | inactive | – | inactive | inactive | inactive | inactive | inactive | inactive | inactive | inactive | – | – | – | – | – | – | inactive | – | – |
